Drawing on the antibiotic and cytotoxicity screens of Wong et al. (2023), this text covers cytotoxicity call for 66 molecules.

The campaign covered roughly 39,000 compounds. About 3,300 (8.5%) were called active. This excerpt belongs to a sample that is enriched for actives.

This test relates to HepG2. Put plainly: cytotoxicity call (relative viability < 0.9). To be noted: 10 µM.
For the molecule `COc1ccc(S(=O)(=O)Nc2ccc3c(c2)C(=O)N([C@@H](C)CO)C[C@H](C)[C@@H](CN(C)Cc2ccc4c(c2)OCO4)OCCCC[C@@H](C)O3)cc1`, the cytotoxicity call is “inactive”.
Consider `COc1cccc(S(=O)(=O)N(C)C[C@H]2Oc3ncc(-c4cccc(C(=O)N(C)C)c4)cc3C(=O)N([C@H](C)CO)C[C@@H]2C)c1`, for which the cytotoxicity call was “inactive”.
On to `O=C(C[C@@H]1CC[C@H]2[C@@H](COC[C@H](O)CN2C(=O)Nc2cccc(F)c2)O1)NCCCN1CCOCC1`, for which the cytotoxicity call was “inactive”.
Regarding `CC(CCC(=O)O)C1CCC2C3CCC4CCCCC4(C)C3CCC12C` (stereo unspecified), the cytotoxicity call was “inactive”.
Regarding `O=C(CCCCC(=O)N/N=C/[C@H](O)[C@@H](O)[C@H](O)[C@H](O)CO)NO`, the cytotoxicity call is “inactive”.
Regarding `CO[C@@H]1CN(C)C(=O)c2cc(NC(=O)C3CCOCC3)ccc2OC[C@H](C)N(Cc2cccnc2)C[C@H]1C`, the cytotoxicity call is “inactive”.
In the case of `CCn1c(N)nc2c1c(=O)[nH]c(=O)n2C`, the cytotoxicity call was “inactive”.
Regarding `O=C(C[C@@H]1CC[C@@H]2[C@H](COC[C@@H](O)CN2S(=O)(=O)c2ccccc2F)O1)N1CCC(Cc2ccccc2)CC1`, the cytotoxicity call was “inactive”.
For `CN1C(=O)c2cc(NC(=O)C3CCC3)ccc2OC[C@H]2O[C@H](CC(=O)NCCc3ccncc3)CC[C@@H]21`, the cytotoxicity call is “inactive”.
Turning to `COc1ccc(NC(=O)Nc2ccc3c(c2)C(=O)N([C@H](C)CO)C[C@@H](C)[C@H](CN(C)C(=O)NC2CCCCC2)OCCCC[C@H](C)O3)cc1`, the cytotoxicity call is “inactive”.
Regarding `COc1ccc2c3c(n(c2c1)C)[C@H](CO)N(C[C@]13CCN(CC1)C(=O)C1CCOCC1)C(=O)C1CCOCC1`, the cytotoxicity call was “inactive”.
For the molecule `C[C@@H]1CCCCO[C@@H](CN(C)Cc2ccncc2)[C@@H](C)CN([C@H](C)CO)C(=O)c2cc(NC(=O)Nc3ccc(C(F)(F)F)cc3)ccc2O1`, the cytotoxicity call was “active”.
As for `COc1ccc(CNC(=O)C[C@H]2C[C@@H]3c4cc(NC(=O)NC5CCCC5)ccc4O[C@@H]3[C@@H](CO)O2)cc1`, the cytotoxicity call is “inactive”.
Regarding `C[C@@H]1CN([C@@H](C)CO)C(=O)Cc2cc(NC(=O)Nc3ccc(C(F)(F)F)cc3)ccc2O[C@H]1CN(C)C(=O)Nc1ccc(F)cc1`, the cytotoxicity call was “inactive”.
Next, `CC(C)NC(=O)Nc1ccc2c(c1)CC(=O)N([C@@H](C)CO)C[C@@H](C)[C@H](CN(C)Cc1ccc(Oc3ccccc3)cc1)O2`: “inactive”.
With `COc1ccc(NC(=O)Nc2ccc3c(c2)C(=O)N([C@H](C)CO)C[C@H](C)[C@@H](CN(C)CC2CC2)OCCCC[C@@H](C)O3)cc1`, the cytotoxicity call is “inactive”.
As to `C[C@@H]1CN([C@H](C)CO)C(=O)c2cc(NC(=O)c3ccncc3)ccc2O[C@H]1CN(C)Cc1ccc(C(=O)O)cc1`, the cytotoxicity call is “inactive”.
Turning to `COc1ccc(S(=O)(=O)Nc2ccc3c(c2)CC(=O)N([C@@H](C)CO)C[C@H](C)[C@H](CN(C)Cc2ccc(Oc4ccccc4)cc2)O3)cc1`, the cytotoxicity call was “inactive”.
Turning to `O=c1[nH]c(=O)c2[nH]c(=O)[nH]c2[nH]1`, the cytotoxicity call is “inactive”.
Turning to `COc1ccc(NC(=O)Nc2ccc3c(c2)C(=O)N([C@H](C)CO)C[C@H](C)[C@H](CN(C)Cc2ccc(Cl)c(Cl)c2)O3)cc1`, the cytotoxicity call was “active”.
Take `C[C@H]1CCCCO[C@@H](CN(C)S(=O)(=O)c2ccc(Cl)cc2)[C@@H](C)CN([C@@H](C)CO)C(=O)c2cc(NC(=O)NC3CCCCC3)ccc2O1`: the cytotoxicity call was “active”.
Next, `COc1cccc(C(=O)Nc2ccc3c(c2)C(=O)N(C)[C@@H]2CC[C@H](CC(=O)NCCCN4CCOCC4)O[C@@H]2CO3)c1`: “inactive”; `CNC(=N)NCCC[C@@H](N)C(=O)O`: “inactive”.
Next, `O=C(NC1=C(c2ccc(OC(F)(F)F)cc2)C(=O)c2ccccc2C1=O)c1ccc(Br)cc1`: “inactive”; `c1ccc(NC2CCCCC2)nc1`: “inactive”.
Take `C[C@@H]1CN([C@H](C)CO)C(=O)c2cc(NS(=O)(=O)c3cn(C)cn3)ccc2O[C@H]1CN(C)C(=O)NC1CCCCC1`: the cytotoxicity call is “inactive”.
Next, `COc1ccc(CN(C)C[C@H]2Oc3ccc(NC(=O)Nc4ccc(C(F)(F)F)cc4)cc3C(=O)N([C@H](C)CO)C[C@H]2C)cc1`: “active”; `COc1ccc(C(=O)NCc2ccc(OCCN(C)C)cc2)cc1OC`: “inactive”; `C[C@@H]1CN([C@H](C)CO)C(=O)c2cccc(NC(=O)CCCCCC(=O)Nc3ccccc3N)c2O[C@H]1CN(C)S(C)(=O)=O`: “inactive”.
As for `C[C@@H]1CN([C@@H](C)CO)C(=O)c2cc(NS(=O)(=O)c3ccc(Cl)cc3)ccc2O[C@@H](C)CCCCO[C@H]1CN(C)C(=O)Cc1ccccc1`, the cytotoxicity call was “inactive”.
As to `Cc1cc(C(C)(C)CC(C)(C)C)ccc1OCCOCC[N+](C)(C)Cc1ccccc1.[Cl-]`, the cytotoxicity call is “active”.
Consider `Cc1noc(C)c1S(=O)(=O)N(C)C[C@@H]1Oc2c(NS(=O)(=O)c3ccccc3)cccc2C(=O)N([C@H](C)CO)C[C@@H]1C`, for which the cytotoxicity call is “inactive”.
For the molecule `CCn1c(=S)[nH]c2ccccc21`, the cytotoxicity call was “inactive”.
For `Cn1cnc(CCNC(=O)C[C@H]2CC[C@H]3[C@@H](COC[C@@H](O)CN3C(=O)Nc3ccc(C(F)(F)F)cc3)O2)c1`, the cytotoxicity call is “inactive”.
For `C[C@@H]1CN([C@H](C)CO)C(=O)c2cc(NS(=O)(=O)c3cn(C)cn3)ccc2O[C@@H](C)CCCCO[C@@H]1CN(C)S(=O)(=O)c1ccccc1`, the cytotoxicity call was “inactive”.
For `COc1ccc(S(=O)(=O)N(C)C[C@H]2Oc3ccc(NS(=O)(=O)c4ccc(C)cc4)cc3C(=O)N([C@H](C)CO)C[C@H]2C)cc1`, the cytotoxicity call is “inactive”.
Next, `C[C@@H]1CCCCO[C@@H](CN(C)C(=O)CCC(F)(F)F)[C@H](C)CN([C@@H](C)CO)C(=O)c2cc(NC(=O)Nc3ccccc3)ccc2O1`: “inactive”; `C[C@@H]1CN([C@H](C)CO)C(=O)Cc2cc(NC(=O)CCN3CCOCC3)ccc2O[C@H]1CN(C)Cc1ccc2c(c1)OCO2`: “inactive”; `C[C@@H]1CCCCO[C@@H](CN(C)C(=O)c2ccccc2)[C@H](C)CN([C@H](C)CO)C(=O)c2cc(NC(=O)Nc3ccc(C(F)(F)F)cc3)ccc2O1`: “inactive”.
As for `COCCNC(=O)C[C@@H]1CC[C@@H]2[C@@H](COc3ccc(NC(=O)Nc4cccc(F)c4)cc3C(=O)N2C)O1`, the cytotoxicity call was “inactive”.
As for `CC(C)C[C@H](N)C(=O)N[C@@H](C)C(=O)O`, the cytotoxicity call is “active”.
Next, `CCCNC(=O)Nc1ccc2c(c1)C(=O)N(C)C[C@@H](OC)[C@H](C)CN(C(=O)C1CCOCC1)[C@@H](C)CO2`: “inactive”.
For the molecule `C[C@@H]1CN([C@@H](C)CO)C(=O)c2cc(C#Cc3ccc(F)cc3)cnc2O[C@H]1CN(C)Cc1ccccn1`, the cytotoxicity call was “inactive”.
Next, `C[C@H]1CN([C@@H](C)CO)C(=O)c2cccc(NC(=O)Nc3cccc4ccccc34)c2O[C@@H]1CN(C)S(=O)(=O)c1cccs1`: “inactive”; `C[C@@H]1CN([C@@H](C)CO)C(=O)c2cccc(NS(=O)(=O)c3ccc(F)cc3)c2O[C@@H]1CN(C)Cc1ccc(Oc2ccccc2)cc1`: “active”.
As for `N#CCN(CC#N)C(=O)c1ccco1`, the cytotoxicity call is “inactive”.
Turning to `C[C@@H]1CN([C@H](C)CO)C(=O)c2cc(NC(=O)C3CCCCC3)ccc2O[C@@H](C)CCCCO[C@@H]1CN(C)Cc1ccc(C(=O)O)cc1`, the cytotoxicity call is “inactive”.
With `C[C@@H]1CN([C@H](C)CO)C(=O)c2cc(NC(=O)Nc3ccc(C(F)(F)F)cc3)ccc2O[C@@H](C)CCCCO[C@@H]1CN(C)Cc1ccccc1`, the cytotoxicity call was “active”.
As to `Cn1c(Nc2ccc(C(F)(F)F)cc2)nc2cc(Oc3ccnc(-c4ncc(C(F)(F)F)[nH]4)c3)ccc21`, the cytotoxicity call was “active”.
Take `C[C@@H]1CCCCO[C@H](CN(C)S(=O)(=O)c2ccc(Cl)cc2)[C@@H](C)CN([C@@H](C)CO)C(=O)c2cc(NS(=O)(=O)c3ccccc3)ccc2O1`: the cytotoxicity call was “inactive”.
On to `Fc1ccc(-c2nc3ccc4ccccc4c3c3c2CCC3)cc1`, for which the cytotoxicity call is “inactive”.
For `C[C@@H]1CN([C@@H](C)CO)C(=O)c2cc(NC(=O)CCCCCC(=O)Nc3ccccc3N)ccc2O[C@H]1CN(C)Cc1ccc(C(F)(F)F)cc1`, the cytotoxicity call is “inactive”.
In the case of `O=C(CN1CCOCC1)N[C@H]1CC[C@@H](CCn2cc(C3CC3)nn2)O[C@H]1CO`, the cytotoxicity call is “active”.
Next, `C[C@H](O)C#Cc1ccc2c(c1)O[C@@H](CN(C)C(=O)C1CCCCC1)[C@@H](C)CN([C@H](C)CO)S2(=O)=O`: “inactive”.
Next, `C[C@@H]1CCCCO[C@@H](CN(C)Cc2ccccc2)[C@H](C)CN([C@H](C)CO)C(=O)c2cc(NC(=O)Nc3cccc4ccccc34)ccc2O1`: “inactive”; `C[C@@H]1CN([C@H](C)CO)C(=O)c2cc(NC(=O)Cc3cn(C)c4ccccc34)ccc2O[C@@H]1CN(C)Cc1ccc(Cl)c(Cl)c1`: “active”.
On to `C[C@@H]1CCCCO[C@H](CN(C)C(=O)Nc2cccc3ccccc23)[C@@H](C)CN([C@@H](C)CO)C(=O)c2cc(NS(=O)(=O)c3ccccc3)ccc2O1`, for which the cytotoxicity call is “inactive”.
With `COc1ccc2c3c([nH]c2c1)[C@@H](CO)N(C[C@]13CCN(CC1)C(=O)CN(C)C)S(=O)(=O)C`, the cytotoxicity call was “inactive”.
Next, `COc1ccc([C@@H]([C@H](Cc2ccccc2)OC(C)=O)N2C[C@@H](OC(C)=O)[C@@H]3[C@H]([C@@H]2Cc2ccccc2)N(C)O[C@H]3c2ccccc2)cc1`: “inactive”; `Cc1noc(C)c1S(=O)(=O)Nc1ccc2c(c1)C(=O)N([C@H](C)CO)C[C@H](C)[C@@H](CN(C)Cc1ccccc1)O2`: “inactive”; `C[C@@H]1CN([C@@H](C)CO)C(=O)c2cc(NC(=O)Nc3ccc(C(F)(F)F)cc3)ccc2O[C@@H](C)CCCCO[C@@H]1CN(C)S(=O)(=O)c1cn(C)cn1`: “inactive”.
As for `C[C@H](CO)N1C[C@H](C)[C@H](CN(C)S(=O)(=O)c2cn(C)cn2)Oc2ncc(-c3cccc(F)c3)cc2C1=O`, the cytotoxicity call is “inactive”.
In the case of `C[C@H]1CN([C@@H](C)CO)C(=O)c2cccc(NC(=O)c3nc4ccccc4s3)c2O[C@H]1CN(C)S(=O)(=O)c1cn(C)cn1`, the cytotoxicity call was “inactive”.
Turning to `COc1ccc(CN(C)C[C@@H]2OCCCC[C@H](C)Oc3ccc(NC(=O)Nc4ccc(F)cc4)cc3C(=O)N([C@@H](C)CO)C[C@H]2C)cc1`, the cytotoxicity call is “inactive”.
As to `C[C@@H]1CN([C@@H](C)CO)C(=O)Cc2cc(NC(=O)Nc3ccc(C(F)(F)F)cc3)ccc2O[C@@H]1CN(C)Cc1ccc(C(=O)Nc2ccccc2N)cc1`, the cytotoxicity call was “active”.
For `Nc1nc(Cl)nc(Cl)n1`, the cytotoxicity call was “inactive”.
